Holding throughout (assay): protein-binding microarray (PBM); PBM: ~300 nM protein, 6 mM HEPES pH 7.8, 80 mM KCl, 0.5 mM EDTA, 0.5 mM EGTA, 6% glycerol, 35 ng/ul poly-dIdC, 1% milk, 1 h, room temperature; Ap Aiptasia and Nv Nematostella (sea anemones) / Co Capsaspora / Aq Amphimedon (sponge) / Dm Drosophila / Hu human; RHD is the Rel homology domain; high values mean tight binding
Details in all cases: dsDNA, one strand shown

In one experiment the target is T1, GST-Ap-NF-kB RHD (Exaiptasia pallida (Aiptasia), UniProt A0A913YAJ5 2-422).
T1 sequence: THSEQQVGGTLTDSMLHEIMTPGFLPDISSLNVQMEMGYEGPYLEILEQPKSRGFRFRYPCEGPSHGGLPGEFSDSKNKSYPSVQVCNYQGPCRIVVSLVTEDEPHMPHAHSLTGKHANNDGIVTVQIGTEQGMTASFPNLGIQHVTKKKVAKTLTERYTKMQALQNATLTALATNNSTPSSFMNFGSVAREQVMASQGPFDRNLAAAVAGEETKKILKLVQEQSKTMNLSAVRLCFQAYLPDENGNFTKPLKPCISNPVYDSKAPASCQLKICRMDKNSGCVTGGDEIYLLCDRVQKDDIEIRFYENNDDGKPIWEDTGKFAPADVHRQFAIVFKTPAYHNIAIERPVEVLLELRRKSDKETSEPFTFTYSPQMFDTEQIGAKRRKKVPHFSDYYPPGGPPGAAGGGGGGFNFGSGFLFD

Experiment [1] addresses T2, GST-Nv-NF-kB (Cys allele) (Nematostella vectensis, UniProt E5G601 2-411).
T2 sequence: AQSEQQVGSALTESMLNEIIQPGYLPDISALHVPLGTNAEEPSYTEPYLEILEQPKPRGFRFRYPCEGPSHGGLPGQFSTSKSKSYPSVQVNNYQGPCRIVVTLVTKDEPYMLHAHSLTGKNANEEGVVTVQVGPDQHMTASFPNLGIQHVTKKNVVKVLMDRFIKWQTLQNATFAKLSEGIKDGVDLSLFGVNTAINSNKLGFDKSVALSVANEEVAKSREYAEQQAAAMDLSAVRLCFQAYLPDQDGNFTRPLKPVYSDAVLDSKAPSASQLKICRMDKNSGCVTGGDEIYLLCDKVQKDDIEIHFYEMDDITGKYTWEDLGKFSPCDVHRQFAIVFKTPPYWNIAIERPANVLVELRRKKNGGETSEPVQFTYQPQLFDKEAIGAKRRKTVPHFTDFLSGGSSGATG

The target of the next experiment is T3, GST-Dm-Relish (Drosophila melanogaster, UniProt Q94527 99-473).
T3 sequence: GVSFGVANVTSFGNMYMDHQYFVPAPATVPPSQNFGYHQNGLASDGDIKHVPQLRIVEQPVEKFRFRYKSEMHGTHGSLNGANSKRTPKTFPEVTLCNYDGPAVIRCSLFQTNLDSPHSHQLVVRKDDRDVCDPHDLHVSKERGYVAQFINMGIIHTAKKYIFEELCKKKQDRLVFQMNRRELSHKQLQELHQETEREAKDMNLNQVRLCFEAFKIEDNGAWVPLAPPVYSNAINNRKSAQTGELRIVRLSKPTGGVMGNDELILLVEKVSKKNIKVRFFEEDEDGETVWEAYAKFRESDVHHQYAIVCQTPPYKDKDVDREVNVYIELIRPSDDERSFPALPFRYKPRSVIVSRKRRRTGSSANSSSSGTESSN

The target of the next experiment is T4, GST-Aq-NF-kB (Amphimedon queenslandica, UniProt A9Y5G7 2-389).
T4 sequence: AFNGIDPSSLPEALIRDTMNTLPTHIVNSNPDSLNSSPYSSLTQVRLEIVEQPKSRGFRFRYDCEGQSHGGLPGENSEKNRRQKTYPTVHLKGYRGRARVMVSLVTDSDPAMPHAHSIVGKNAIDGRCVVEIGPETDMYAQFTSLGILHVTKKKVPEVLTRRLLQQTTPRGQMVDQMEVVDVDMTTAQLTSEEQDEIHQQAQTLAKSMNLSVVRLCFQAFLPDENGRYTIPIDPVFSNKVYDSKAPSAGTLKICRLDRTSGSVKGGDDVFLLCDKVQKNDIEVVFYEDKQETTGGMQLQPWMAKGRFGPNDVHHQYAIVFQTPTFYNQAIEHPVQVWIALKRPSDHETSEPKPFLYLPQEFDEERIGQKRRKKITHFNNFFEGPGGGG

Regarding “CCGATTAACATCAGGAGGCCCCCTGATGTTAATCGGGTCTTGATTCGCTTGACGCTGCTG”, the binding signal was 4.97 z-score with GST-Ap-NF-kB RHD, 2.51 z-score in experiment [1], 2.71 z-score with GST-Dm-Relish and 5.1 z-score in the experiment with GST-Aq-NF-kB.
On the same counts, the results for “CCGATTAACATCAGGAACATCCCTGATGTTAATCGGGTCTTGATTCGCTTGACGCTGCTG” are 1.46 z-score, 1.39 z-score, 1.9 z-score and 4.06 z-score.
The like results for “CCGATTAACATCAGGTAATTCCATGATGTTAATCGGGTCTTGATTCGCTTGACGCTGCTG” were, in that order, 1.26 z-score, 1.89 z-score, 4.41 z-score and 3.06 z-score.
For the sequence “CCGATTAACATCAGGAATTCACCTGATGTTAATCGGGTCTTGATTCGCTTGACGCTGCTG”, the binding signal in the experiment with GST-Ap-NF-kB RHD was 1.52 z-score; in experiment [1] it was 3.06 z-score; with GST-Dm-Relish, 6.05 z-score; with GST-Aq-NF-kB it was 4.83 z-score.
“CCGATTAACATCAGAAAATGCCCTGATGTTAATCGGGTCTTGATTCGCTTGACGCTGCTG”: the binding signal came out at 1.93 z-score in the experiment with GST-Ap-NF-kB RHD, 2.33 z-score in experiment [1], 2.42 z-score with GST-Dm-Relish and 3.47 z-score with GST-Aq-NF-kB.
As for “CCGATTAACATCACGGAATTACCTGATGTTAATCGGGTCTTGATTCGCTTGACGCTGCTG”, the binding signal in the experiment with GST-Ap-NF-kB RHD worked out at 1.02 z-score; in experiment [1], 1.63 z-score; with GST-Dm-Relish, 3.44 z-score; with GST-Aq-NF-kB it was 3.88 z-score.
